High-throughput results (PubChem)
The list is not random: actives were taken first. Their share in the collection is about 10%.
Luciferase inh: Photinus pyralis luciferase inhibition; P08659; Potency, µM (highest dose often 115 µM), most hits filed as inhibitors; hit rate 2.5% among 76,000; purified P. pyralis luciferase, luminescence, biochemical; note: nearly all actives have a fitted effect of over 65% in size
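Luminescence read by CCD imager after adding enzyme (10nM final) to wells holding compound, titrated in qHTS. Substrates 10uM each D-luciferin and ATP; buffer 50mM Tris acetate pH 7.5, 10mM Mg acetate, Tween-20, BSA.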
hNpr1 antagonist: human Npr1 receptor antagonism. P16066. Potency, µM (titrated, usually from 46.3 µM), without a hit: at the highest dose activity change, negative = inhibition, usual class: inhibitors. hit rate 1.6% among 76,000. AID 1347048. HEK293 hNpr1 GloSensor cGMP, ANP-stimulated luminescence; calls by dose curve; note: nearly all actives have a fitted effect of over 60% in size
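Compound pre-incubated 30 min at room temperature on GloSensor-loaded HEK293 cells stably carrying hNpr1 and the pGS-40F cGMP biosensor. Stimulation uses hNppA at 0.1 nM final; luminescence is taken at baseline and 20 min post-agonist.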
HEK293 tox: cytotoxic compounds in HEK 293 cells; HEK 293 viability, ATP luminescence (CellTiter-Glo), 48-72 h; Potency, µM (titrated, usually from 115 µM), for the others: top-dose activity change, negative = cytotoxicity, usual class: inhibitors; hit rate 6.6% among 94,000; AID 1345083; note: nearly all actives have a fitted effect of over 60% in size
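HEK 293 cells seeded at 250 cells/well were exposed to compound for 48 or 72 hr at 37 degree Celsius. Viability taken as ATP content by CellTiter-Glo luminescence.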
NIH3T3 tox: kills NIH 3T3 cells. Potency, µM (series often up to 96.7 µM), inactives show at the highest dose activity change, negative = cytotoxicity, hits mostly inhibitors. NIH 3T3 viability, CellTiter-Glo ATP luminescence, 48-72 h. hit rate 4.3% among 94,000; note: nearly all actives have a fitted effect of over 55% in size
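NIH 3T3 cells at 400 cells/well received 23 nL of compound by pintool and were incubated 48 or 72 h at 37 °C. Viability was read as ATP-coupled CellTiter-Glo luminescence.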
GPT2 inh: GPT2 alanine aminotransferase inhibition. Q8TD30. Recombinant GPT2, coupled pyruvate oxidase/HRP Amplex Red fluorescence. Potency, µM (series often up to 57.7 µM), inactives show at the top dose activity change, negative = inhibition, usual class: inhibitors. hit rate 0.25% among 100,000. AID 1671188; note: nearly all actives have a fitted effect of over 60% in size
Target sequence (Q8TD30 whole entry, looked up): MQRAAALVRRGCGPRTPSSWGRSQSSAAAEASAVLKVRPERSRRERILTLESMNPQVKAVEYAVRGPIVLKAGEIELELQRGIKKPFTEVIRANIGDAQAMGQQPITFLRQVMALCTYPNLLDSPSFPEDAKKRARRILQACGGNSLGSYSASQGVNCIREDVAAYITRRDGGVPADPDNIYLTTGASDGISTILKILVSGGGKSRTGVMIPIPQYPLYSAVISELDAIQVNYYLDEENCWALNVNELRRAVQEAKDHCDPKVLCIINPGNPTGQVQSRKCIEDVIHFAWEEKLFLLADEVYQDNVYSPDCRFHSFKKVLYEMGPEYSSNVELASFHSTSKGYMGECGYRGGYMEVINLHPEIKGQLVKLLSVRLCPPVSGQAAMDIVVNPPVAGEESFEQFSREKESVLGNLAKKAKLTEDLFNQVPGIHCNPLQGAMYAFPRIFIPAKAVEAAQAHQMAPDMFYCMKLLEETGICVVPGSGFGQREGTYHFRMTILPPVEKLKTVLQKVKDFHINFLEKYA
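Recombinant GPT2 (10ng/uL) with 250uM a-KG and 2mM L-alanine, 30 min at room temperature, in HEPES pH 7.5 buffer. Pyruvate detected by pyruvate oxidase/HRP/Amplex Red fluorescence after 30 min in the dark; AOA (50uM) as positive control.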
The depositor's hits bear a star; i = inactive; ? = inconclusive; . = not tested or not shown; [ ] = remark or other dose. Unless noted, calls come from the whole dose curve; as a rule, active = well fitted curve in the direction sought with a large enough effect; inconclusive = small, poorly fitted or top-dose-only effect, or another doubt; inactive = no such curve, though single readings can be large; an effect the other way counts as inactive or inconclusive. % is set by controls: 0 for no effect and ±100 for the full control effect; potency is the fitted concentration of half-maximal effect.

SMILES	Luciferase inh	hNpr1 antagonist	HEK293 tox	NIH3T3 tox	GPT2 inh
COc1ncccc1CNC[C@H]1Cn2c(-c3ccc(Cl)cc3)cnc2CO1	i	-24.4%[70.6 µM]	?	89.1µM*	i
OCC1(Cc2ccc(F)cc2F)CCCN(c2cnc3ccccc3n2)C1 (stereo unspecified)	i	?	39.8µM*	?	i[11.5 µM]
COc1ccc2nc(C[C@@H]3C[C@@H](C(C)C)[C@H](CNCc4ccccn4)C=C3C)[nH]c2c1	i	-24.6%[70.6 µM]	79.4µM*	?	-11.0%[88.5 µM]
CCOc1ccc(NC(=O)Cn2c(C)ccc(NC(=O)Nc3cccc(C)c3)c2=O)cc1	?	0.0%	39.8µM*	28.2µM*	-9.2%
O=C(NCc1ccccc1Cl)c1ccc2nnc(-c3cc(C(F)(F)F)cc(C(F)(F)F)c3)n2c1	.	.	?	?	i
CCn1cc(S(=O)(=O)N2CCC(F)(c3nc(-c4ccncc4)no3)CC2)cn1	.	.	44.7µM*	?	-4.2%
COCc1ccc2c(c1)c(OC(C)(C)C(=O)Nc1cc(C)nn1C)nn2Cc1cccnc1	i	1.2%	i	39.8µM*	i
CCCN1CCCC2(CCN(c3cc(C)c4cccc(OC)c4n3)C2)C1=O (stereo unspecified)	i	-1.9%	?	-17.0%	-9.9%[11.5 µM]
O=C(COc1ccccc1)Nc1ccc([C@@H](O)[C@H]2COCC(=O)N2Cc2ccc(F)cc2)cc1	i	-4.8%	?	-18.4%	i
CC1CCN(CC2CCCN(C(=O)C3(c4ccccc4)CC3)CC2)CC1 (stereo unspecified)	i	3.6%	?	-21.5%	i
COc1ccc(-c2cc(N3CCCC(NC(=O)c4ccccc4)C3)n[nH]2)cc1 (stereo unspecified)	22.4µM*	-16.0%	?	?	-24.1%
COc1ccc(S(=O)(=O)N[C@H]2[C@H](O)[C@H](O)C[C@@H]2c2ccccc2C)cc1	i	3.1%[70.6 µM]	4.6%[172 µM]	3.3%[138 µM]	-8.2%[88.5 µM]
Cc1cc(C)cc(-c2ccc(CN3CCCC(NC(=O)c4cccc(Cl)c4)C3)cc2)c1 (stereo unspecified)	.	.	39.8µM*	?	i
Cc1c(-c2ccccc2F)[nH]c2ccc(CNC(=O)Cn3ccc(=O)[nH]c3=O)cc12	10µM*	-7.1%	44.7µM*	44.7µM*	i
O=C(c1ccoc1)N1CCCC(n2cc(-c3nc(-c4ccccc4)no3)nn2)C1 (stereo unspecified)	?	?	50.1µM*	?	i
COc1ccccc1-c1cnc(NC(=O)c2cccnc2)c2c1CCO2	i	5.3%[70.6 µM]	-57.9%[172 µM]	?	4.8%[88.5 µM]
Cc1ccc(CNC[C@H]2Cn3cc(-c4ccccc4)nc3CO2)cc1	i	0.3%[70.6 µM]	?	?	2.6%[88.5 µM]
COc1ccc(-c2cc(N3CCN(C(=O)c4cc5ccccc5[nH]4)CC3)n[nH]2)cc1	?	-27.6%	28.2µM*	20µM*	i
COc1ccccc1-c1nc(N2CCOCC2)cc2c1CN(Cc1cnn(C)c1)C2=O	i	2.3%[70.6 µM]	-11.9%[172 µM]	25.1µM*	-8.3%[88.5 µM]
OC(c1ccccc1)c1cn(C2CCN(Cc3cnc4ccccc4c3)CC2)nn1 (stereo unspecified)	i	0.0%	-24.9%	?	4.0%
Cn1ncc2c(C(=O)NCCc3c[nH]c4ccccc34)cc(-c3ccc(C(F)(F)F)cc3)nc21	.	.	?	39.8µM*	.
c1ccc(CCCN2CC[C@H](c3nc4ccccc4[nH]3)C2)cc1	?	-20.7%[70.6 µM]	?	?	i
Cc1cccc(-c2cccc(NC(=O)C3CCCN(C(=O)c4cccc(C)n4)C3)c2)c1 (stereo unspecified)	25.1µM*	-1.7%	?	?	-15.5%
CCOc1cc(C(=O)NC2CCN(c3cc(-c4ccccc4)[nH]n3)C2)cc(OCC)c1OCC (stereo unspecified)	i	2.8%	?	?	-8.8%
CC(C)N1C(=O)C2(CCN(C(=O)Cc3c[nH]c4ccccc34)CC2)C1c1ccccc1 (stereo unspecified)	.	.	?	?	i
SMILES	Luciferase inh	hNpr1 antagonist	HEK293 tox	NIH3T3 tox	GPT2 inh
COCc1ccc2c(c1)c(OC(C)(C)C(=O)Nc1ccc(OC)cc1)nn2Cc1cccnc1	i	5.0%	-5.9%	?	-4.6%
COCCNC(=O)c1ccc(OC2CCN(CCc3ccccc3)CC2)c(Cl)c1	i	11.2%	?	?	i
C[S+](=O)([O-])NC1CCN(c2ccc3nnc(-c4ccccc4)n3n2)C1 (stereo unspecified)	.	.	-8.7%	-18.8%	.
OC[C@@H]1CN(C2CCCC2)C[C@H]1c1nc(-c2cccnc2)no1	31.6µM*	-1.8%	-5.6%	-0.5%	i
O=C(NC[C@H]1Cn2c(-c3ccc4c(c3)OCO4)cnc2CO1)Nc1ccc(F)cc1	i	?	?	?	-29.4%[88.5 µM]
c1cc(-c2ccco2)cc(-c2nc(C3CCOC3)no2)c1 (stereo unspecified)	44.7µM*	-0.9%	-9.4%	?	-15.3%
CCCN1CCc2[nH]cnc2C12CCN(C(=O)c1ccc(CSC)o1)CC2	i	-5.3%	-9.6%	-17.8%	i
CCN1CC(CN(C)Cc2cn(-c3ccccc3C)nc2-c2ccc(OC)c(F)c2)CC1=O (stereo unspecified)	i	0.0%	22.4µM*	?	-1.8%
O=C(c1ccc(Cl)nc1)N1CCCN(c2ccnc3ccnn23)CC1	.	.	?	?	-10.5%
Cn1cccc1-c1noc(C2CCN(C(=O)NC(C)(C)C)CC2)n1	.	.	?	-37.3%	-3.0%
COc1ccccc1CC(=O)N1CCCc2ncc(C(=O)N3CCCC[C@@H]3Cc3ccccc3)cc21	i	0.1%	?	-35.2%	1.3%
Cc1cccc(C(=O)N2CCC3(CC2)CC(Cc2ccc(F)cc2)CCO3)c1 (stereo unspecified)	i	-15.7%	44.7µM*	?	-7.6%
CN(C)CCNc1cc(-c2ccc3ccccc3n2)c2cc[nH]c2n1	i	-2.0%	39.8µM*	?	3.8%[11.5 µM]
COc1ccc(-c2cc(-c3ccc(OC)nc3)cn3cncc23)cc1	i	-12.1%[70.6 µM]	89.1µM*	39.8µM*	2.5%[88.5 µM]
COCCn1cnc2ccc(-c3ccc4c(ccn4C)c3)nc2c1=O	?	-6.5%[70.6 µM]	?	44.7µM*	-38.1%[88.5 µM]
CCOc1cc(C(=O)NC2CCN(c3cc(-c4ccc(OC)cc4)[nH]n3)C2)cc(OCC)c1OCC (stereo unspecified)	i	3.0%	39.8µM*	22.4µM*	-8.4%
O=C(NCc1cccc(C(F)(F)F)c1)[C@@H]1CCCN1c1nccc(Nc2ccccc2Cl)n1	.	.	?	?	-17.9%
COc1ccc(-n2c(=O)c3c(n2Cc2ccccc2)CN(C(=O)c2ccnn2C)CC3)cc1	i	-1.6%	-4.8%	35.5µM*	i
